Source: the supplement of paper PMC10849652
The full data set covers some 7,900 targets. This sample favours those with a hit. About 0.6% of all pairs of compound and target were hits.

Key:
Assay in all cases: log2 fold change, soluble protein after heating vs DMSO (PISA); higher = thermal stabilisation; K562 cells, 10 uM, 30 min; active = over 0.2 and 3.5 SD of the protein, either way, in both replicates (recomputed)
[1] = compound: Cc1ccc(NC(=O)c2ccc(CN3CC[C@H](N(C)C)C3)c(C(F)(F)F)c2)cc1Nc1nccc(-c2cncnc2)n1 [bafetinib]
Summary of the method: (§1)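 K562 cells at 2×10^6 cells/mL were treated with 10 μM compound for 30 min. Aliquots were heated for 3 min across 48°C-58°C, pooled, and extracted in PBS with 0.5% NP-40 at 4°C; soluble protein was the supernatant after 21,000xg for 90 min. Soluble protein was quantified by TMTpro 16plex LC-MS/MS with channel sums equalised, and reported as log2 fold change in thermal stability against DMSO controls, with values from duplicates.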

[2] = compound: Cc1cccc(CC(=O)N2CCc3c2ccc(-c2cn(C)c4ncnc(N)c24)c3F)n1
Summary of the method: as §1

[3] = compound: Cc1cn(-c2cc(NC(=O)c3ccc(C)c(Nc4nccc(-c5cccnc5)n4)c3)cc(C(F)(F)F)c2)cn1 [nilotinib]
Summary of the method: as §1

[4] = compound: Cc1nc(Nc2n[nH]c3c2CN(C(=O)N[C@H](CN(C)C)c2ccccc2)C3(C)C)c2sccc2n1
Summary of the method: as §1

[5] = compound: Cc1nc(Nc2ncc(C(=O)Nc3c(C)cccc3Cl)s2)cc(N2CCN(CCO)CC2)n1 [dasatinib]
Summary of the method: as §1

[6] = compound: Cc1ncc(-c2ccnc(Nc3ccc(S(C)(=O)=O)cc3)n2)n1C(C)C
Summary of the method: as §1

[7] = compound: Cn1cc(-c2ccc3c(c2)CCN3C(=O)Cc2cccc(C(F)(F)F)c2)c2c(N)ncnc21
Summary of the method: as §1

[8] = compound: Cn1cc(-c2ccc3nnc(C(F)(F)c4ccc5ncccc5c4)n3n2)cn1
Summary of the method: as §1

[9] = compound: Cn1cncc1[C@@](N)(c1ccc(Cl)cc1)c1ccc2c(c1)c(-c1cccc(Cl)c1)cc(=O)n2C [tipifarnib]
Summary of the method: as §1

[10] = compound: FC(F)(F)c1ccc(/C=C/c2nc(COc3ccc(CCCCn4ccnn4)cc3)co2)cc1 [mubritinib]
Summary of the method: as §1

Measured: log2 fold change

AFDN isoform 5 (UniProt P55196)
inactive: [1] -0.012 | [2] 0.035 | [3] -0.06 | [4] -0.135 | [5] -0.16 | [6] -0.06 | [7] 0.044 | [8] -0.008 | [9] -0.045 | [10] 0.054

BLVRB (UniProt P30043)
inactive: [1] 0.014 | [2] 0.05 | [3] 0.021 | [4] -0.109 | [5] -0.064 | [6] 0.029 | [7] 0.032 | [8] 0.074 | [9] -0.021 | [10] -0.097

APOH (UniProt P02749)
UniProt P02749, sequence (P02749 whole entry, looked up): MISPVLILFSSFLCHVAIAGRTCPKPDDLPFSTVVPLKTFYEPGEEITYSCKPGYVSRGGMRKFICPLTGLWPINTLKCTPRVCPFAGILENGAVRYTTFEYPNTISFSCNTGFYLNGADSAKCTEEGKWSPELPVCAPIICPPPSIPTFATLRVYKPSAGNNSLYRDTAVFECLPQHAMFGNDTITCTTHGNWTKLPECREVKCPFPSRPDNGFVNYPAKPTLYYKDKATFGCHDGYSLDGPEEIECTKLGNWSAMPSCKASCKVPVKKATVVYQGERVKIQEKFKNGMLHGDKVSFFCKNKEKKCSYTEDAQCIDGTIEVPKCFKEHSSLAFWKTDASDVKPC
active: [1] -1.07
inactive: [2] 0.083 | [3] 0 | [4] 0.031 | [5] -0.281 | [6] 0.392 | [7] 0.145 | [8] -0.167 | [9] 0.085 | [10] -0.346

BRD8 (UniProt Q9H0E9)
inactive: [1] -0.032 | [2] -0.072 | [3] -0.01 | [4] -0.055 | [5] 0.057 | [6] -0.019 | [7] 0.018 | [8] -0.028 | [9] 0.054 | [10] 0.011

ACSL5 isoform 3 (UniProt Q9ULC5)
UniProt Q9ULC5, sequence (Q9ULC5 whole entry, looked up): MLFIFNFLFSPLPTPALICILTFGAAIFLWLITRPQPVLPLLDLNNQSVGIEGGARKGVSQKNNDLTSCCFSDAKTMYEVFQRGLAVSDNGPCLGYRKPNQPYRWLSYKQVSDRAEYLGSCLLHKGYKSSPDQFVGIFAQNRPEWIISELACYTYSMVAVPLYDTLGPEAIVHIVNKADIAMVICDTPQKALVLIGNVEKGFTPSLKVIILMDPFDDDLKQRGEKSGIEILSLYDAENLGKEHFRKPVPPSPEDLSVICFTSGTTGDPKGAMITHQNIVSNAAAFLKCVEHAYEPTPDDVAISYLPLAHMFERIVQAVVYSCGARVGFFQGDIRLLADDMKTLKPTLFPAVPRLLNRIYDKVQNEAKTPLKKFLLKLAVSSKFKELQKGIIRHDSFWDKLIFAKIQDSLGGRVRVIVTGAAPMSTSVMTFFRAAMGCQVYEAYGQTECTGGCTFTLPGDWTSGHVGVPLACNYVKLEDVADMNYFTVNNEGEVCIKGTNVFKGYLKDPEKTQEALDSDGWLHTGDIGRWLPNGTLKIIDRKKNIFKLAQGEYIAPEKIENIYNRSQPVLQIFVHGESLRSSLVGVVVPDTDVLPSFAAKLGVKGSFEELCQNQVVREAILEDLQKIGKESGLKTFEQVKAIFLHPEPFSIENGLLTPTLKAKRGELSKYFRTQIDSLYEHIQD
active: [1] -0.271
inactive: [2] -0.01 | [3] -0.055 | [4] -0.06 | [5] 0.062 | [6] 0.012 | [7] 0.066 | [8] 0.007 | [9] 0.043 | [10] -0.018

ACSL1 (UniProt P33121)
inactive: [1] -0.178 | [2] -0.004 | [3] -0.003 | [4] -0.07 | [5] -0.076 | [6] -0.013 | [7] 0.027 | [8] 0.024 | [9] -0.015 | [10] -0.009

BID isoform 2 (UniProt P55957)
UniProt P55957, sequence (P55957 whole entry, looked up): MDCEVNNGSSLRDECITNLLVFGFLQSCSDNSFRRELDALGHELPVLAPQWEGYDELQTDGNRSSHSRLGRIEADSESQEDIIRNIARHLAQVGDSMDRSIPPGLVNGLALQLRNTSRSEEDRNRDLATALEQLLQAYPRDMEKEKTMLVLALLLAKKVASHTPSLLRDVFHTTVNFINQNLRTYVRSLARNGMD
inactive: [1] -0.035 | [2] -0.071 | [3] 0.019 | [4] -0.006 | [5] 0.018 | [6] 0.005 | [7] 0.038 | [8] 0.007 | [9] -0.079 | [10] 0.044

ACSL3 (UniProt O95573)
inactive: [1] -0.066 | [2] 0.042 | [3] -0.086 | [4] -0.048 | [5] -0.06 | [6] 0.011 | [7] 0.029 | [8] 0.075 | [9] -0.042 | [10] 0

AUP1 (UniProt Q9Y679)
inactive: [1] -0.023 | [2] 0.11 | [3] -0.102 | [4] -0.055 | [5] -0.097 | [6] 0.018 | [7] 0.01 | [8] -0.03 | [9] -0.106 | [10] 0.033

BECN1 (UniProt Q14457)
UniProt Q14457, sequence (Q14457 whole entry, looked up): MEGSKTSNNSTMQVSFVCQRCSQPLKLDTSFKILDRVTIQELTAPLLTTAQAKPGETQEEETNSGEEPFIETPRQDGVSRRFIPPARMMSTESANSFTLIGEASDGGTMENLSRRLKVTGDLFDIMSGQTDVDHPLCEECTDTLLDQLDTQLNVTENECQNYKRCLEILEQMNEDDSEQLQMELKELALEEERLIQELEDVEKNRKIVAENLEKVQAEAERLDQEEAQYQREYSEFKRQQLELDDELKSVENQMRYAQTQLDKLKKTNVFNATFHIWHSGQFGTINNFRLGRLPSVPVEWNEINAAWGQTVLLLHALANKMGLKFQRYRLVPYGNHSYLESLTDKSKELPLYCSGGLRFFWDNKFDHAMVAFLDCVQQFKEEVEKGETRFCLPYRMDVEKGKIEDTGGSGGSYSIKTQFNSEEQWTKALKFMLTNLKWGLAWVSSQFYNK
inactive: [1] 0.063 | [2] -0.032 | [3] 0.032 | [4] -0.025 | [5] -0.072 | [6] 0.076 | [7] -0.015 | [8] -0.038 | [9] -0.003 | [10] 0.023

ACAD9 (UniProt Q9H845)
inactive: [1] -0.061 | [2] -0.022 | [3] 0 | [4] 0.021 | [5] 0.125 | [6] -0.023 | [7] 0.047 | [8] 0.014 | [9] 0.055 | [10] 0.067

ATP23 (UniProt Q9Y6H3)
inactive: [1] -0.1 | [2] -0.015 | [3] -0.092 | [4] 0.067 | [5] 0.041 | [6] -0.011 | [7] -0.097 | [8] 0.023 | [9] 0.081 | [10] 0.033

ATAD3B (UniProt Q5T9A4)
inactive: [1] -0.014 | [2] 0.018 | [3] -0.072 | [4] -0.039 | [5] -0.099 | [6] 0.027 | [7] -0.103 | [8] -0.186 | [9] 0.03 | [10] -0.37

ANXA5 (UniProt P08758)
inactive: [1] 0.019 | [2] 0.058 | [3] -0.015 | [4] -0.052 | [5] -0.079 | [6] 0.006 | [7] 0.017 | [8] 0.025 | [9] -0.061 | [10] 0.009

ACP2 (UniProt P11117)
inactive: [1] -0.107 | [2] -0.06 | [3] 0.002 | [4] -0.006 | [5] 0 | [6] 0.02 | [7] 0.015 | [8] 0.03 | [9] 0.061 | [10] -0.008

ANAPC2 (UniProt Q9UJX6)
inactive: [1] -0.048 | [2] 0.024 | [3] -0.004 | [4] -0.053 | [5] -0.04 | [6] 0.003 | [7] -0.005 | [8] -0.036 | [9] -0.005 | [10] 0.049

BZW1 isoform 3 (UniProt Q7L1Q6)
UniProt Q7L1Q6, sequence (Q7L1Q6 whole entry, looked up): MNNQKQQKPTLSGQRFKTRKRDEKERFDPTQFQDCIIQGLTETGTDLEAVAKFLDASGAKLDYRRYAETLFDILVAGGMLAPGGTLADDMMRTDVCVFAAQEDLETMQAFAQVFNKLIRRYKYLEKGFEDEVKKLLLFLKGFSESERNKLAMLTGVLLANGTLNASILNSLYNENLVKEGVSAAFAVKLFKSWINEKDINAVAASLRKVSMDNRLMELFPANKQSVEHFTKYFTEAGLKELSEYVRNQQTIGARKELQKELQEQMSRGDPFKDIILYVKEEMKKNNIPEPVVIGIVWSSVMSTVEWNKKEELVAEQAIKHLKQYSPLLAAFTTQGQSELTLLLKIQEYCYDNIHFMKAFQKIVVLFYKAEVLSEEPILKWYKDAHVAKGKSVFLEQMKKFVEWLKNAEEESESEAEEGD
inactive: [1] 0.002 | [2] 0.167 | [3] -0.124 | [4] -0.138 | [5] -0.283 | [6] 0.03 | [7] 0.017 | [8] 0.011 | [9] -0.364 | [10] 0.089

BCAP29 isoform 2 (UniProt Q9UHQ4)
UniProt Q9UHQ4, sequence (Q9UHQ4 whole entry, looked up): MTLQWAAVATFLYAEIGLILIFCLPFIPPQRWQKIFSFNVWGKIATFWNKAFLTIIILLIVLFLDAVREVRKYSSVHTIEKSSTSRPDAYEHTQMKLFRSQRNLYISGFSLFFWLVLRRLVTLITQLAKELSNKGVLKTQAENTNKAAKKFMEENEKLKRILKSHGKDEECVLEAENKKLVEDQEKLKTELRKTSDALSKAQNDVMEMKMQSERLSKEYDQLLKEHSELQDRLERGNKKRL
inactive: [1] -0.159 | [2] -0.027 | [3] -0.002 | [4] 0.035 | [5] 0.154 | [6] -0.018 | [7] 0 | [8] 0.04 | [9] 0.058 | [10] 0.02

ARAF (UniProt P10398)
inactive: [1] -0.015 | [2] 0.01 | [3] -0.021 | [5] -0.031 | [6] 0.009 | [7] 0.007 | [8] -0.003 | [9] 0.144 | [10] -0.092
active: [4] -0.236

ADD2 (UniProt P35612)
inactive: [1] 0.012 | [2] 0.011 | [3] 0.022 | [4] -0.026 | [5] -0.033 | [6] -0.048 | [7] 0.029 | [8] 0.001 | [9] 0.035 | [10] 0.011

ARL2BP (UniProt Q9Y2Y0)
UniProt Q9Y2Y0, sequence (Q9Y2Y0 whole entry, looked up): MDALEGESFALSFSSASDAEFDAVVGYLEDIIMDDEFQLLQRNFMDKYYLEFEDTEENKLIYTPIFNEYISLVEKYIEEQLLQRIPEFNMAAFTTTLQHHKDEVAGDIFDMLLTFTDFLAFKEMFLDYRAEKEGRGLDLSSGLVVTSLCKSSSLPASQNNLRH
inactive: [1] 0.001 | [2] 0 | [3] -0.078 | [4] -0.086 | [5] -0.069 | [6] -0.103 | [7] 0.125 | [8] 0.011 | [9] -0.091 | [10] -0.027

ALDH9A1 (UniProt P49189)
inactive: [1] 0.023 | [2] 0.071 | [3] -0.08 | [4] -0.046 | [5] -0.105 | [6] 0.019 | [7] 0.047 | [8] 0.044 | [9] 0.099 | [10] -0.015

ALKBH5 (UniProt Q6P6C2)
inactive: [1] 0.038 | [2] -0.15 | [3] 0.018 | [4] -0.025 | [5] 0.014 | [6] 0.011 | [7] -0.042 | [8] 0.011 | [9] 0.077 | [10] -0.019

AHSA1 (UniProt O95433)
UniProt O95433, sequence (O95433 whole entry, looked up): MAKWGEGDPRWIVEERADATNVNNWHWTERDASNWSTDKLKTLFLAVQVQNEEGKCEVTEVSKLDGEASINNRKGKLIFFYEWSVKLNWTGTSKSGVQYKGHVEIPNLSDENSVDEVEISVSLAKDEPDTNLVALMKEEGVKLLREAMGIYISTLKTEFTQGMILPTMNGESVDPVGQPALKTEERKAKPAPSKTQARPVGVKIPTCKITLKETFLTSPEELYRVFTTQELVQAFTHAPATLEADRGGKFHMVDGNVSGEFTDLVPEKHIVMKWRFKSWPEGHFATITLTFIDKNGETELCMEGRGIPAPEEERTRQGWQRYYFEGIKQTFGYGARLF
inactive: [1] -0.059 | [2] 0.013 | [3] -0.052 | [4] -0.035 | [5] -0.096 | [6] -0.018 | [7] 0.065 | [8] 0.009 | [9] -0.056 | [10] 0.038

ADD3 (UniProt Q9UEY8)
UniProt Q9UEY8, sequence (Q9UEY8 whole entry, looked up): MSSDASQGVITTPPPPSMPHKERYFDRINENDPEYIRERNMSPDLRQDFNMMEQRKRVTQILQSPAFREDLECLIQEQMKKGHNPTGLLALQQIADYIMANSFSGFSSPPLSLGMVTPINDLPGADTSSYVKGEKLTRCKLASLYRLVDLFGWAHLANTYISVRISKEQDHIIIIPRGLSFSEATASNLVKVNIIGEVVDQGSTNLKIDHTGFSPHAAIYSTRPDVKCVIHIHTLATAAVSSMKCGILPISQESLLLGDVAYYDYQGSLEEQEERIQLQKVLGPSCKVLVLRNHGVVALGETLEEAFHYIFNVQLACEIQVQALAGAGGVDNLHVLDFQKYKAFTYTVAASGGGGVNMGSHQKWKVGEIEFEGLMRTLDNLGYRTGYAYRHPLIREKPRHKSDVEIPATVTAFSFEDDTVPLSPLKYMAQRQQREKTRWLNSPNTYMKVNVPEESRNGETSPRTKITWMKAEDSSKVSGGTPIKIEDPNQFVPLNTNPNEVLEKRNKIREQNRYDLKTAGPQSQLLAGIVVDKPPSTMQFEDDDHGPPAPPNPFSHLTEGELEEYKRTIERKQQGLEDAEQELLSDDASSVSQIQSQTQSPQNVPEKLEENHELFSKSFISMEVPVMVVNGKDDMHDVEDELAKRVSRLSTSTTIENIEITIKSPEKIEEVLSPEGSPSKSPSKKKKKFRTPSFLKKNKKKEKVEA
inactive: [1] 0.008 | [2] -0.008 | [3] 0.031 | [4] -0.004 | [5] 0.072 | [6] -0.096 | [7] 0.028 | [8] -0.016 | [9] 0.009 | [10] 0.038

BCCIP isoform 2 (UniProt Q9P287)
UniProt Q9P287, sequence (Q9P287 whole entry, looked up): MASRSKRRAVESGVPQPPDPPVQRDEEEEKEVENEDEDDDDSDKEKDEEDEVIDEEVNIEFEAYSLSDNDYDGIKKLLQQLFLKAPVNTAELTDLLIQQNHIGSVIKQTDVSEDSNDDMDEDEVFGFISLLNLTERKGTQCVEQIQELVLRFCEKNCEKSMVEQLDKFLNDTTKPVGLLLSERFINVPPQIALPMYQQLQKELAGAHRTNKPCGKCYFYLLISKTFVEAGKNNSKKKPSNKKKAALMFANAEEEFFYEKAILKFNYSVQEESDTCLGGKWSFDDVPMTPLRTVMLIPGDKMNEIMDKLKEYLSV
inactive: [1] 0.014 | [2] 0.021 | [3] -0.046 | [4] -0.029 | [5] -0.071 | [6] 0.017 | [7] -0.064 | [8] -0.007 | [9] -0.015 | [10] -0.023

ATP5IF1 (UniProt Q9UII2)
UniProt Q9UII2, sequence (Q9UII2 whole entry, looked up): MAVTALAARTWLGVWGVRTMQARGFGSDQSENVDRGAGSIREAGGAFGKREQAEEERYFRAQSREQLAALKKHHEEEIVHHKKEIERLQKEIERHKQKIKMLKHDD
inactive: [1] -0.039 | [2] -0.101 | [3] -0.038 | [4] 0.005 | [5] 0.055 | [6] -0.042 | [7] -0.002 | [8] 0.094 | [9] 0.059 | [10] 0.033

ATP6V0A1 isoform 3 (UniProt Q93050)
UniProt Q93050, sequence (Q93050 whole entry, looked up): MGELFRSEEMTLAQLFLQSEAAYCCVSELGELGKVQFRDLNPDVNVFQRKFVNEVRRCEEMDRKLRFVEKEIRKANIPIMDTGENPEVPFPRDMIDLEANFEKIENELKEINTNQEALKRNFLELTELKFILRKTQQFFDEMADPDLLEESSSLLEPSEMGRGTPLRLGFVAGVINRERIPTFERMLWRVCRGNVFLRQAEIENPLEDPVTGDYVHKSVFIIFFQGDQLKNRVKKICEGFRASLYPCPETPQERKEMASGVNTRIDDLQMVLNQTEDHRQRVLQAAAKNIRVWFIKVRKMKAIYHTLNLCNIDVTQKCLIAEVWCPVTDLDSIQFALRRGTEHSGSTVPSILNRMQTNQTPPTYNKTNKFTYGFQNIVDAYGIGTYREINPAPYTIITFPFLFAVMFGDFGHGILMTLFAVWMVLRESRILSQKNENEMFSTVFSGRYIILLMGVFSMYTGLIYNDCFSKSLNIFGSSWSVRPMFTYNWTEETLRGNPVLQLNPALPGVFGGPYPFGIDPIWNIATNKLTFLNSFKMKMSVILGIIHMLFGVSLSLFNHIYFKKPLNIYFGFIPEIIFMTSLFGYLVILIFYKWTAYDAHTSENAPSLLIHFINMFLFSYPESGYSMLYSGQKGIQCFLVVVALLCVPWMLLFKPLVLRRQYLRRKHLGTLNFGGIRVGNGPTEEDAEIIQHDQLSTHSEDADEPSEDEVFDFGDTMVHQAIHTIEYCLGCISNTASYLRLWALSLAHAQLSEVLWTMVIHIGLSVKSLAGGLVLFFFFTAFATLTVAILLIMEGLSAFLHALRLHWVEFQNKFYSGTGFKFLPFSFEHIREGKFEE
inactive: [1] -0.12 | [2] 0.153 | [3] -0.026 | [4] -0.029 | [5] 0.018 | [6] -0.079 | [7] -0.097 | [8] -0.098 | [9] 0.038 | [10] -0.026

AIFM2 (UniProt Q9BRQ8)
inactive: [1] 0.008 | [2] -0.129 | [3] 0.067 | [4] 0.023 | [5] 0.046 | [6] -0.043 | [7] 0.081 | [8] 0.032 | [9] 0.199 | [10] 0.025
